PubChem BioAssay AID1654 (Sanford-Burnham Center for Chemical Genomics, 2009)
In all, about 290,000 compounds went through this assay and about 1,500 (0.52%) were called active. The list comes from a sample in which actives are over-represented; it also holds similar structures and randomly drawn compounds. Unmarked numbers belong to inactive results. Cut-off read from the data, not from the text of the source: active = inhibition above about 50%; inactive = the rest.

These molecules were tested against Dual specificity protein phosphatase 3 (Homo sapiens) (UniProt P51452) (assay: inhibition of human DUSP3 activity – biochemical, absorbance, uHTS, primary screen (AID 1654)). Details: recombinant VHR phosphatase, pNPP absorbance, at 13.3 µM, stronger effect = higher value.
Dual specificity protein phosphatase 3 (Homo sapiens), sequence (P51452 whole entry, looked up): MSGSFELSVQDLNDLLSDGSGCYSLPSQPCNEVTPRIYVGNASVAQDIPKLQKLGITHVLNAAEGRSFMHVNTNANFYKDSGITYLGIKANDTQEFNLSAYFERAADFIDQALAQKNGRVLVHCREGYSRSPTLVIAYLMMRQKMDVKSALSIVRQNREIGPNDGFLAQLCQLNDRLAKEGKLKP

SMILES	inhibition
O=C(CCS(=O)(=O)c1ccc2c(c1)NC(=O)CS2)NCc1ccccc1Cl	25.2%
COCCNC(=O)C1CCN(C(=O)C2CC(=O)N(c3ccc(C)cc3)C2)CC1 (stereo not given)	50% (active)
CCc1ccc(NC(=O)CN2CCC(C(=O)c3ccc(OC)cc3)CC2)cc1	52% (active)
CC(C)=CCCC1(C)C=Cc2c(ccc3c2[nH]c2cc(O)c(C)cc23)O1 (stereo not given)	16.5%
COc1cccc2cc(C(=O)NCc3ccc(C)cc3)c(=N)oc12	53.5% (active)
COc1ccc(N2CCN(C(=O)c3ccc(N4CCCCS4(=O)=O)cc3)CC2)cc1	21.1%
Cc1ccc(S(=O)(=O)N(CC(O)CN2C(=O)NC(C)(C)C2=O)c2cccc([N+](=O)[O-])c2)cc1 (stereo not given)	6.7%
Cc1cc(OC(=O)c2ccc(OC(C)C)cc2)c([N+](=O)[O-])c(=O)[nH]1	-18%
COc1ccc(CNC(=O)CN(c2ccc(OC)c(Cl)c2)S(=O)(=O)c2ccc(C)cc2)cc1	59.1% (active)
O=C(O)C1=NN(c2c(F)c(F)cc(F)c2F)C(=O)CC1	-11.9%
CCOC(=O)c1cc(S(=O)(=O)NCCc2ccc(OC)c(OC)c2)cn1C	55.6% (active)
Cc1cc(C)c(S(=O)(=O)c2cc(F)ccc2C)c(=O)[nH]1	56.9% (active)
Cn1c(C(=O)N2CCCC(C(=O)NCc3ccccc3)C2)cc2sccc21 (stereo not given)	22.8%
Cn1nnc(NC(=S)NC(=O)c2ccccc2)n1	8.5%
CCCCC(=O)NCc1ccc(F)cc1	-4.1%
CN(CC(=O)Nc1ccc(Cl)cc1)C(=O)CNC(=O)c1ccc2ccccc2c1	27.9%
COC(=O)NNC1=CC(=O)CC(C)(C)C1	1.2%
CCOC(=O)c1ccc2[nH]c3c(c2c1)CCCC3NC=O (stereo not given)	5.2%
COC(=O)CN1C(=O)[C@H]2[C@@H](/C=C/c3ccccc3)N3C(=O)CN(Cc4ccccc4)C(=O)[C@@]3(Cc3ccccc3)[C@H]2C1=O	13.4%
CCn1c(C(O)c2cc(OC)ccc2OC)nc2ccccc21 (stereo not given)	-40.5%
Cn1c(CCc2ccccc2)nnc1SCC(N)=O	2.3%
CC(=O)Nc1ccc(NC(=O)CSc2nnnn2-c2ccccc2F)cc1	30%
CC1(C)C2CCC1(CS(=O)(=O)NCCc1c[nH]c3ccccc13)C(=O)C2 (stereo not given)	-8.1%
Cn1c(SCC(=O)NC2CCCCC2)nnc1-c1cc2ccccc2o1	55.6% (active)

SMILES	inhibition
Cc1ccc(S(=O)(=O)N2CCC(C(=O)N[C@@H](C)C(=O)NCc3ccccc3)CC2)cc1	1.5%
C[C@H](NC(=O)C1CCN(S(=O)(=O)c2ccccc2)CC1)C(=O)NCc1ccccc1	52.3% (active)
CCOc1ccc(CCNC(=O)CCc2nnc3ccc(N4CCCC4)nn23)cc1OCC	21.2%
CC(=O)N1CCc2cc(S(=O)(=O)NC3CCCCC3)ccc21	-7.7%
Cc1cccc(N2CCN(C(C)C(=O)N3CCc4ccccc43)CC2)c1C (stereo not given)	52.9% (active)
CC1CN(C(=S)Nc2ccc(Br)cc2Cl)CC(C)O1 (stereo not given)	15%
Clc1ccc(Nc2ncnc3c2nnn3Cc2ccccc2)cc1	16.3%
CCOC(=O)c1c(N)sc(C(C)=O)c1C	17.4%
Cc1c(CCC(=O)O)c(=O)oc2cc3occ(-c4ccccc4)c3cc12	-4.9%
COc1ccc(N2CCC(N3CCN(C)C(CCO)C3)CC2)cc1 (stereo not given)	6.5%
COc1ccc(CCNC(=O)C2CCCN(S(=O)(=O)c3ccc(OC)cc3)C2)cc1 (stereo not given)	-35.9%
O=S(=O)(NC1CCCCC1N1CCCCC1)c1ccc(Cl)cc1 (stereo not given)	52% (active)
Cc1cc(NC(=O)[C@H](C)NC(=O)c2ccco2)ccc1Br	10%
CCOC(=O)c1cccc(NC(=O)CCc2nnc3ccc(N4CCOCC4)nn23)c1	10.4%
C=CCN1C(=O)C2(OCCCO2)c2cccc(Cl)c21	19.2%
CCCCNC(=O)C1CCCN(S(=O)(=O)c2ccc(S(=O)(=O)NCC(C)C)cc2)C1 (stereo not given)	6.5%
O=C(NCCOc1cccnc1)c1ccc(OC2CCN(Cc3ccccn3)CC2)cc1	18.5%
Cc1ccc(S(=O)(=O)N2CCC(C(=O)N[C@@H](C)C(=O)NCCc3ccccc3)CC2)cc1	6.2%
CCOC(=O)C1CCN(C(=O)COc2cccc3ccccc23)CC1	1.1%
COc1ccc2oc(=O)cc(CN3CCOCC3)c2c1	-2.3%
COc1cccc(NC(=S)NCCCN2CCOCC2)c1	16.2%
COc1ccc(Nc2cc(=O)oc3ccccc23)cc1	11.9%
CC1(C)CC(=O)C=C(Nc2ccccc2)C1	-8.5%
Cc1ccc(S(=O)(=O)Nc2nc(C)cc(-n3nc(C)cc3C)n2)cc1	28.3%

SMILES	inhibition
CSc1ncccc1C(=O)OCC(=O)N1CCOCC1	39.8%
CCc1ccc(-c2cc(C)no2)cc1S(=O)(=O)NCCc1ccc(S(N)(=O)=O)cc1	28%
CCOc1ccc(-c2noc(CCC(=O)NC3CCCC3)n2)cc1OC	27.7%
Cc1c(CCC(=O)O)c(=O)oc2c(C)c(OCc3ccccc3Cl)ccc12	57.3% (active)
Cc1c(C(=O)NC(C)C2CC3CCC2C3)cccc1[N+](=O)[O-] (stereo not given)	54.4% (active)
COc1ccc2oc(=O)cc(-c3cc4ccccc4o3)c2c1	52.7% (active)
COc1cc(NC(=S)N2CCCC(C)C2)cc(OC)c1OC (stereo not given)	56.3% (active)
COc1ccccc1OCCOc1ccc(/C=C2\C(=N)N3N=C(C)SC3=NC2=O)cc1	59.3% (active)
Cc1cccc(C(=O)N2CCCC(Nc3ccc(C(C)C)cc3)C2)n1 (stereo not given)	10.8%
CSc1ncccc1C(=O)NC1CCCCCC1	21.8%
Cc1ccc(C(=O)N2CCCC2)c(F)c1F	11.9%
CC(Sc1nnc(-c2ccccc2F)n1C1CC1)C(N)=O (stereo not given)	11.3%
Cc1ccc(S(=O)(=O)NCC(=O)N2CCOCCOCCOCCOCC2)cc1	33.9%
CCOC(=O)c1sc2nc(C)[nH]c(=O)c2c1C	21.7%
CCOc1ccc(NC(=S)N2CCC(NC(=O)c3ccccc3)CC2)cc1	20.4%
O=C(NCc1ccco1)C1CCCN(S(=O)(=O)c2cccc3nonc23)C1 (stereo not given)	3.6%
COc1ccc(CN(C)C(=S)Nc2ccc(Cl)cc2Cl)cc1	-0.1%
CCc1ccc(NC(=O)Cn2nnc(C(=O)NCc3ccc(OC)cc3)c2N)cc1	-1.9%
CCc1ccc(CNC(=O)C2CCN(c3nnc(C)c4c(C)n(-c5ccc(C)cc5)nc34)CC2)cc1	-20.3%
COC(=O)C1(CCSC)NC(c2ccc(OC)cc2OC)C2C(=O)N(c3cccc(C(C)=O)c3)C(=O)C21 (stereo not given)	4.9%
CCCn1cc(S(=O)(=O)c2ccc(C)cc2)c(=O)c2cc(OCC)ccc21	-25.6%
CCOc1ccc(NC(=O)CN2CCN(CC(=O)Nc3ccc(OC)cc3)CC2)cc1	-3.3%
